# Source: PubChem BioAssay (EPA / NIEHS)
# Results filed as inconclusive are left out. Activity calls are given as the source filed them. Rule for the calls, unless noted: active = hit-call score of the fitted dose curve at least 0.9, where 1 is the maximum; inconclusive = response in the unintended direction; inactive = score below 0.9.
# Legend:
# [1] = ATG_XTT_Cytotoxicity_XSP2: Cytotoxicity Assessment in the Attagene TRANS-FACTORIAL Multi-Species (XSP2) HepG2 Assay (AID 2283837)
# In short: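 XTT-based cell number read-out in human HepG2 liver cells carrying transfected reporter units, measured 24 h after chemical dosing. Activity is signal loss versus DMSO baseline.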
# [2] = molecular target: human Thyroid hormone Receptor alpha (TRa), THRA (gene 7067) (UniProt P10827); test: ATG_hTRa_XSP2: Attagene TRANS-FACTORIAL Multi-Species (XSP2) HepG2 Assay for human Thyroid hormone Receptor alpha (TRa) (AID 2283838)
# In short: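 Reporter transcripts were read by RT-PCR with fluorescent primer extension, HpaI digestion and capillary electrophoresis. These came from HepG2 cells carrying multiplexed TRa-Gal4 TRANS constructs, harvested 24 hours after dosing. The medium also held 6-alpha-fluorotestosterone (3 nM) and norgestrel (1.5 nM), and increases were fitted against DMSO.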
# [3] = CEETOX_H295R_11DCORT_noMTC: CeeTox H295R High-throughput Steroidogenesis Assay for 11-Deoxycortisol (11DCORT), maximum tolerated concentration (MTC) filtered results only (AID 2283911; active = hit-call score of the fitted dose curve at least 0.9, where 1 is the maximum; inactive = score below 0.9); settings: actives raise or lower the signal
# In short: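 Readout is 11-deoxycortisol in culture medium by reverse-phase HPLC with MS/MS, after 48 h chemical treatment of forskolin-primed H295R cells. Values are relative to DMSO and unfiltered for cytotoxicity.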
# [4] = CEETOX_H295R_ANDR_noMTC: CeeTox H295R High-throughput Steroidogenesis Assay for Androstenedione (ANDR), maximum tolerated concentration (MTC) filtered results only (AID 2283915; active = hit-call score of the fitted dose curve at least 0.9, where 1 is the maximum; inactive = score below 0.9); settings: actives raise or lower the signal
# In short: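 Androstenedione secreted into medium was measured by LC-MS/MS after MTBE extraction. Human adrenal H295R cells received 10 uM forskolin for 48 h before 48 h chemical exposure (0.1% DMSO). Gain or loss fitted against DMSO, including concentrations above the MTT-derived MTC.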
# [5] = CEETOX_H295R_CORTISOL_noMTC: CeeTox H295R High-throughput Steroidogenesis Assay for Cortisol, maximum tolerated concentration (MTC) filtered results only (AID 2283916; active = hit-call score of the fitted dose curve at least 0.9, where 1 is the maximum; inactive = score below 0.9); settings: actives raise or lower the signal
# In short: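 Cortisol secretion measured by LC-MS/MS after 48 h chemical treatment (final 0.1% DMSO) of forskolin-primed (10 uM, 48 h) H295R cells; gain or loss fitted relative to DMSO, without maximum-tolerated-concentration filtering.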
# [6] = CEETOX_H295R_CORTIC_noMTC: CeeTox H295R High-throughput Steroidogenesis Assay for Corticosterone (CORTIC), maximum tolerated concentration (MTC) filtered results only (AID 2283917; active = hit-call score of the fitted dose curve at least 0.9, where 1 is the maximum; inactive = score below 0.9); settings: actives raise or lower the signal
# In short: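 Human adrenal H295R cells were prestimulated 48 h with 10 uM forskolin, then exposed 48 h to chemical in 0.1% DMSO. Medium corticosterone was MTBE-extracted and quantified by HPLC-MS/MS; bidirectional fits versus DMSO, concentrations not MTC-filtered.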
# [7] = CEETOX_H295R_DOC_noMTC: CeeTox H295R High-throughput Steroidogenesis Assay for DOC, maximum tolerated concentration (MTC) filtered results only (AID 2283918; active = hit-call score of the fitted dose curve at least 0.9, where 1 is the maximum; inactive = score below 0.9); settings: actives raise or lower the signal
# In short: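 11-Deoxycorticosterone secreted by human adrenal H295R cells quantified by HPLC-MS/MS after 48 h chemical exposure (0.1% DMSO), following 48 h 10 uM forskolin prestimulation. Concentrations not filtered by MTT-derived MTC; bidirectional fitting.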
# [8] = CEETOX_H295R_TESTO_noMTC: CeeTox H295R High-throughput Steroidogenesis Assay for Testosterone (TESTO), maximum tolerated concentration (MTC) filtered results only (AID 2283924; active = hit-call score of the fitted dose curve at least 0.9, where 1 is the maximum; inactive = score below 0.9); settings: actives raise or lower the signal
# In short: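 Medium testosterone, measured by HPLC-MS/MS after liquid-liquid extraction, was fitted in both directions relative to DMSO without MTC filtering. Adrenal H295R cells received 48 h chemical exposure (0.1% DMSO final) after 48 h forskolin (10 uM) prestimulation; viability by MTT.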
# [9] = molecular target: Thyroid hormone receptor alpha (Rattus norvegicus) + Thyroid hormone receptor beta (Rattus norvegicus) (UniProt P18113+P63059); test: TOX21_TR_LUC_GH3_Agonist_Followup: Tox21 GH3 Thyroid Hormone Receptor Agonism Luciferase Follow-Up Assay (AID 2283939)
# In short: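 Agonist-mode confirmatory run: 15 concentrations (5 nM to 92 uM final) on GH3 rat pituitary cells, 24 h at 37C/5% CO2, T3 as positive control. Luminescence read with ONE-Glo after 30 min.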
# PGR (gene 5241) [10] = molecular target: PGR (gene 5241) (UniProt P06401); test: TOX21_PR_BLA_Followup_Antagonist_ratio: Tox21 HEK293 Progesterone Receptor (PR) Antagonism Beta-lactamase Follow-Up Assay, Ratio (AID 2283934);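 note: PR-UAS-bla HEK293T cells stimulated with 1 nM R5020 agonist for 16 hr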
# In short: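 Cells are plated, rested 6 hr, then dosed with test compound in DMSO and challenged with 1 nM promegestone. After 16 hr incubation, substrate loading for 2 h at room temperature precedes fluorescence reading; viability is measured in the same wells.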
# [11] = TOX21_PR_BLA_Followup_Agonist_viability: Viability Assessment in the Tox21 HEK293 Progesterone Receptor (PR) Agonism Beta-lactamase Follow-Up Assay (AID 2283935);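 note: signal loss means lower viability so actives are cytotoxic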
# In short: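 Cells were plated in medium with 2% charcoal-stripped FBS and rested 6 hr. Compounds in DMSO were then added for 16 hr at 37C, followed by the FRET substrate step and CellTiter-Glo luminescence after 30 min.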
# [12] = TOX21_PR_BLA_Followup_Antagonist_viability: Viability Assessment in the Tox21 HEK293 Progesterone Receptor (PR) Antagonism Beta-lactamase Follow-Up Assay (AID 2283936);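 note: cells exposed to compound with R5020 agonist for 16 h; hits lower the luminescence signal meaning cytotoxicity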
# In short: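 PR-UAS-bla HEK293T cells in medium with 2% charcoal-stripped FBS were treated with compounds plus R5020 for 16 hr at 37C. After the beta-lactamase read, CellTiter-Glo was added to the same wells and luminescence read after 30 min at room temperature.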
# PGR (gene 5241) [13] = molecular target: PGR (gene 5241) (UniProt P06401); test: TOX21_PR_LUC_Followup_Antagonist: Tox21 HEK293 Progesterone Receptor (PR) Antagonism Luciferase Follow-Up Assay (AID 2283938);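 note: curve fitted upward as signal gain over DMSO baseline despite antagonist label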
# In short: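 A follow-up to the PR bla screen using HEK293-PR-A-luc cells, multiplexed with cell viability to flag cytotoxicity. Reporter luminescence after 16 h compound exposure was analysed relative to DMSO.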
# PGR (gene 5241), sequence (P06401 whole entry, looked up): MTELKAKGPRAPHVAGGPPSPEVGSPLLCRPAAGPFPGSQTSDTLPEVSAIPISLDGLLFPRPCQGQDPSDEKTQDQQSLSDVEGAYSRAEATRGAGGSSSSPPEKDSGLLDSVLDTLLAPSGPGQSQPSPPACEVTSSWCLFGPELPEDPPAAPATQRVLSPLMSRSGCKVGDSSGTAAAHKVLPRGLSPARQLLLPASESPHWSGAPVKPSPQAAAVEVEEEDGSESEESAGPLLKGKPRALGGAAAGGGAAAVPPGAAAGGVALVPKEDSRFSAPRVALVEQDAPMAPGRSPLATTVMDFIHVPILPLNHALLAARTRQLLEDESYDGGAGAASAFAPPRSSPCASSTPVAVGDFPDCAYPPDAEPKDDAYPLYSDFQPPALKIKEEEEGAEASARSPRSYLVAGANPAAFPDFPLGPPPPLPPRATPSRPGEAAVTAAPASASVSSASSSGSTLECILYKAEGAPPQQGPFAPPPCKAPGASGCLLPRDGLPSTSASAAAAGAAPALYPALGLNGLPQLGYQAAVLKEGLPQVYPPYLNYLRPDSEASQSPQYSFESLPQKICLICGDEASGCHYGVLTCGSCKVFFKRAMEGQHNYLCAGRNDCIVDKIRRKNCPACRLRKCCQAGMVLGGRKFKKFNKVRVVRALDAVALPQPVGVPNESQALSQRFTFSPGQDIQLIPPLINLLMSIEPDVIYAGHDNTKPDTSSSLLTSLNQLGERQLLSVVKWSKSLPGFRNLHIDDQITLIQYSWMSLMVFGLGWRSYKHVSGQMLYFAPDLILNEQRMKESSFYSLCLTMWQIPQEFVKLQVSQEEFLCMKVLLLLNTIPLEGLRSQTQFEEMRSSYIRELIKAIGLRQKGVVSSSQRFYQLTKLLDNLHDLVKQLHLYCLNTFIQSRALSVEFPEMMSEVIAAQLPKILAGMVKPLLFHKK
# human Thyroid hormone Receptor alpha (TRa), THRA (gene 7067), sequence (P10827 whole entry, looked up, the tested form may be a part): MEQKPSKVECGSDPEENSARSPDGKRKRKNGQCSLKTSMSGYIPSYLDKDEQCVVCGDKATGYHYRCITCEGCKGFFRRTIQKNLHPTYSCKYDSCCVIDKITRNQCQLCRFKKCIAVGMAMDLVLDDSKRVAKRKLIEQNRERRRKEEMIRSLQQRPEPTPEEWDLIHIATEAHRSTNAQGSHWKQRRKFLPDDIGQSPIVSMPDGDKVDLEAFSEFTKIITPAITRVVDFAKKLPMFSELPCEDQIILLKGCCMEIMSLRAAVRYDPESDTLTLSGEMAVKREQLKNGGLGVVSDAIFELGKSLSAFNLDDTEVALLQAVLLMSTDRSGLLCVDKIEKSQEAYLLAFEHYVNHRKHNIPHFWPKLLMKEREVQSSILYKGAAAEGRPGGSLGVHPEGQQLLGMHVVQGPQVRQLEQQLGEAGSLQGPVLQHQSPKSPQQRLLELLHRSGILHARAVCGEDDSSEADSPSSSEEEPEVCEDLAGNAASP
# Thyroid hormone receptor alpha (Rattus norvegicus) + Thyroid hormone receptor beta (Rattus norvegicus), sequence (P63059 whole entry, looked up): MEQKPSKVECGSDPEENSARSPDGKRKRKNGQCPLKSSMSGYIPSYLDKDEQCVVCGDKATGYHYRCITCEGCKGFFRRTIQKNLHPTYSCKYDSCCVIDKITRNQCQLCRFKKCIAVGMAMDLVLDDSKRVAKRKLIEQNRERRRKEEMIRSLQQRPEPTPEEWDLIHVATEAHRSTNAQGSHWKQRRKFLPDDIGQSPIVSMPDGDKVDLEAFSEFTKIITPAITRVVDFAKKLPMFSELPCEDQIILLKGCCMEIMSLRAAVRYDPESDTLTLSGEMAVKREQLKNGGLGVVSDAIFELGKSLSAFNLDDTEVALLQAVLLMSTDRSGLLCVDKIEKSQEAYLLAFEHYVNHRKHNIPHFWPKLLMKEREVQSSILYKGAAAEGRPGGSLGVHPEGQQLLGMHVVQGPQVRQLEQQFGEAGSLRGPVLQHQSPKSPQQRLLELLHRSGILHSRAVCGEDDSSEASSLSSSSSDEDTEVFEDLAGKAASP
# Thyroid hormone receptor alpha (Rattus norvegicus) + Thyroid hormone receptor beta (Rattus norvegicus), sequence (P18113 whole entry, looked up): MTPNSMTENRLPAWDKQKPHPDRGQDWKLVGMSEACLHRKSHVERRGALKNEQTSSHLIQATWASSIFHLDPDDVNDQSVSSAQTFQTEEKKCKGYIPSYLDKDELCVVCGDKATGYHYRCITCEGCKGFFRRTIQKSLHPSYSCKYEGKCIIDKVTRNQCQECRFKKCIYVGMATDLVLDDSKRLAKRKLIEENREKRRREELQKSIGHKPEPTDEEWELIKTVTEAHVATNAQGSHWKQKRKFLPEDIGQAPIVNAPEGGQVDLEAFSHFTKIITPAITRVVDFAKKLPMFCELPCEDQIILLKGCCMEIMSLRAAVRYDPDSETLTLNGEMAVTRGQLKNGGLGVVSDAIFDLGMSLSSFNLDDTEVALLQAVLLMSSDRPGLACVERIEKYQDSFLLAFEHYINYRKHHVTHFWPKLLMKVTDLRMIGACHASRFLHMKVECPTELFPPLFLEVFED
structure (smiles),measurement,setting,value
Oc1ccc2c(c1)-c1ccccc1C2,outcome,[1],inactive
same,outcome,[2],inactive
Clc1nc(Cl)c(Cl)c(Cl)c1Cl,outcome,[1],inactive
CC(C)=CCC/C(C)=C\CO,outcome,[3],inactive
same,outcome,[4],inactive
same,AC50,[5],61.5 µM (active)
same,AC50,[6],57.7 µM (active)
same,outcome,[7],inactive
same,outcome,[8],inactive
same,outcome,[9],inactive
CCCCC(CC)COC(=O)c1ccc(C(=O)OCC(CC)CCCC)cc1 (stereo not given),outcome,[4],inactive
same,outcome,[8],inactive
O=P(OC(CCl)CCl)(OC(CCl)CCl)OC(CCl)CCl,AC50,PGR (gene 5241) [10],18.2 µM (active)
same,outcome,[11],inactive
same,outcome,[12],inactive
same,AC50,PGR (gene 5241) [13],46.1 µM (active)
CC(C)c1cccc(C(C)C)c1N1C(=O)c2ccc(O)cc2C1=O,AC50,PGR (gene 5241) [10],15.7 µM (active)
same,outcome,[11],inactive
same,outcome,[12],inactive
same,AC50,PGR (gene 5241) [13],17.3 µM (active)
